Outcome and AC50 data for 15 compounds are collected here from PubChem BioAssay (EPA / NIEHS).

Structures are written as SMILES. Several values for one entry are separate records, joined by “and”; a condition that tells them apart may be missing. Equal entries are not always repeated. Results filed as inconclusive are left out. Activity calls are given as the source filed them. The calls were made as follows, unless noted: active = hit-call score of the fitted dose curve at least 0.9, where 1 is the maximum; inconclusive = response in the unintended direction; inactive = score below 0.9.

The nature of experiment [1]: IUF_NPC4_neurite_area_120hr: Leibniz Research Institute for Environmental Medicine (IUF) 120-hour Neuronal Morphology Assay for Neurite Area (NPC4) (AID 2284305). Summed up:
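hNPC spheres on PDL/laminin, N2 medium, 37C/5% CO2; dosed day 0, half-medium refresh day 3; fixed 120 h; TUBB3/Hoechst ICC, high-content imaging; neurite area = mean pixels per neuron (nuclei excluded); DMSO baseline, max 0.1%.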

The nature of experiment [2]: IUF_NPC2-5_cytotoxicity_72hr: Cytotoxicity Assessment at 72 hours in the Leibniz Research Institute for Environmental Medicine (IUF) Neural Progenitor Cell Migration and Differentiation Assay for Cytotoxicity (NPC2-5) (AID 2284306).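 Also: LDH release into supernatant measured by resorufin fluorescence marking membrane damage.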 Summed up: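 hNPC spheres (0.3 mm), PDL/laminin, DMEM/F12 3:1 + 1% N2; cpd from d0, 7 concs + SC, DMSO max 0.1%; half-medium refresh d3. Readout: supernatant LDH via resorufin fluorescence (RFU), 72 h; gain-of-signal fit.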

Experiment [3] in a line: IUF_NPC2-5_cell_number_120hr: Cell Number Assessment at 120 hours in the Leibniz Research Institute for Environmental Medicine (IUF) Neural Progenitor Cell Migration and Differentiation Assay (NPC2-5) (AID 2284308; active = hit-call score of the fitted dose curve at least 0.9, where 1 is the maximum; inactive = score below 0.9;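 also: count of Hoechst-stained nuclei in migration zone around plated human neural progenitor spheres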). Summed up: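 Cell number is taken as all Hoechst-positive nuclei detected in the area into which cells migrate out of the sphere, scored at 120 h and referenced to DMSO solvent control, which was kept at no more than 0.1%.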

Experiment [4] can be described thus: IUF_NPC2-5_viability_120hr: Viability Assessment at 120 hours in the Leibniz Research Institute for Environmental Medicine (IUF) Neural Progenitor Cell Migration and Differentiation Assay (NPC2-5) (AID 2284312; active = hit-call score of the fitted dose curve at least 0.9, where 1 is the maximum; inactive = score below 0.9). Summed up:
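Human fetal neural progenitor spheres (0.3 mm) plated on poly-D-lysine/laminin in N2 differentiation medium, exposed 120 h with half-medium refresh at day 3. Viability by alamar blue resazurin fluorescence; 7 concentrations, DMSO max 0.1%.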

Experiment [5] can be described thus: IUF_NPC1_cytotoxicity_72hr: Cytotoxicity Assessment at 72 hours in the Leibniz Research Institute for Environmental Medicine (IUF) Neural Progenitor Cell Proliferation Assay (NPC1) (AID 2284332).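 Also: rising LDH signal means more cytotoxicity.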 Summed up:
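LDH in supernatant, resazurin→resorufin fluorescence (RFU), 72 h exposure, no re-dosing. Cells: primary hNPC spheres, one per well, EGF+FGF medium, 37C/5% CO2, pH 7.2-7.6. Fit: positive direction vs baseline and dynamic range.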

Experiment [6] is described as follows: CCTE_Mundy_HCI_iCellGluta_NOG_NeuriteLength: CCTE's Neurite Outgrowth Assay in iCellGluta cells for Neurite Length, Mundy Lab (AID 2284318). Summed up: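 Automated high-content imaging of betaIII-tubulin (Alexa Fluor-488) and Hoechst-stained cells gave neurite length, normalized to the DMSO baseline.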
The nature of experiment [7]: TAMU_PeakParms_SingleDonor1434_Asystole: Texas A&M University (TAMU) 1.5-hr Human Induced Pluripotent Stem Cell (iPSC)-derived Cardiomyocytes Calcium (Ca+2) Flux Assay for Cardiotoxicity: Asystole (quiescence of beating) (AID 2284328). Summed up: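 Donor 1434 iPSC-cardiomyocytes exposed 90 min at 37C, 5% CO2, to 0.2, 1, 10 and 100 uM in 0.5% DMSO. Ca2+ dye fluorescence gave average peak frequency; POD is EC95, a 95% beat-rate drop versus controls.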

Experiment [8] in a line: CCTE_Deisenroth_5AR_NBTE_donor: CCTE's 5alpha-reductase NanoBRET Target Engagement Assay […], Deisenroth Lab (AID 2284319; active = hit-call score of the fitted dose curve at least 0.9, where 1 is the maximum; inactive = score below 0.9). The note with it: actives raise or lower the signal. Summed up: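 HEK293T cells transiently expressing SRD5A2-NanoLuc, exposed 5 h to chemicals (8 points, 10 nM - 29.9 uM), with testosterone tracer for the final 2 h. Donor luminescence at 460 nm read after Nano-Glo substrate plus extracellular NanoLuc inhibitor; bidirectional fit versus DMSO.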
(In BRET a luciferase serves as donor, and the signal depends on an acceptor being close.)

The nature of experiment [9]: CCTE_Deisenroth_5AR_NBTE_acceptor: CCTE's 5alpha-reductase NanoBRET Target Engagement Assay - Autofluorescence Screen, Deisenroth Lab (AID 2284321; active = hit-call score of the fitted dose curve at least 0.9, where 1 is the maximum; inactive = score below 0.9;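 also: compound fluorescence in the acceptor channel under 460 nm excitation flags autofluorescence artifacts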). The note with it: actives raise or lower the signal. Summed up:
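Chemicals diluted to a nominal 100 uM in DMSO were scanned at 460 nm excitation. Samples were read in three independent runs (n=3). Gain or loss of acceptor signal was fitted relative to DMSO.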

A further experiment deals with SRD5A2 (gene 6716). As to the kind of experiment: CCTE_Deisenroth_5AR_NBTE_ratio: CCTE's 5alpha-reductase NanoBRET Target Engagement Assay - Ratio, Deisenroth Lab (AID 2284322; active = hit-call score of the fitted dose curve at least 0.9, where 1 is the maximum; inactive = score below 0.9). The note with it: actives raise or lower the signal. Summed up:
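SRD5A2-NanoLuc HEK293T; cmpd 10 nM-29.9 uM, 3 h preinc + testosterone tracer 2 h; NanoBRET ratio 650/460; bidirectional fit vs DMSO.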

A further experiment concerns IYD (gene 389434). As to the kind of experiment: CCTE_GLTED_hIYD: CCTE's human Iodotyrosine Deiodinase (xIYD) Inhibition Assay, Great Lakes Toxicology and Ecology Division (GLTED) Lab (AID 2284317).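 Also: cell-free human IYD enzyme made in baculovirus insect cells; iodide freed from monoiodotyrosine measured by cerium arsenite color change at 420 nm.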 Summed up: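 Cell-free; baculovirus/insect-cell hIYD + MIT substrate + chemical, 3 h. Dowex column cleanup, then Ce4+/As3+ Sandell-Kolthoff read at A420 nm. Triplicate plates; normalized to 3-nitro-L-tyrosine (positive) and DMSO/NaOH (solvent).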

Experiment [10] in a line: VALA_TUBHUV_Agonist_CellCount: Viability Assessment in the VALA Sciences human Umbilical Vein Endothelial Tubule Formation (TUBHUV) Agonism Assay (AID 2284309). Summed up:
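Viability endpoint by fluorescent imaging of fixed nuclear/CD31-stained HUVEC–HDF co-cultures. Readout is cell count, fitted upward against 0.1% DMSO. Compound exposure was 72 h in 10 ng/ml VEGF, after 3-day co-culture priming.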

A short description of experiment [11]: VALA_TUBIPS_Antagonist_TubuleLength: VALA Sciences human iPS-derived Endothelial Tubule Formation (TUBIPS) Antagonist Assay (AID 2284313). Summed up:
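Tubule length was quantified by high-content imaging of CD31- and nuclear-stained cells, with 0.1% DMSO as neutral and 100 uM suramin as inhibition control. Compounds were applied for 3 days, in 10 ng/ml VEGF, to cultures pre-grown 3 days.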

Experiment [12] can be described thus: VALA_MIGHUV2_WoundArea: VALA Sciences human Umbilical Vein Endothelial Cell Migration (MIGHUV) Assay, Area of Scratch Wound after Recovery (AID 2284316). Summed up:
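Wound-area endpoint read by fluorescence imaging of Hoechst-stained nuclei after a 24 h recovery period following scratch of HUVEC monolayers (9000 cells/well). Chemicals dosed within 30 min post-scratch, triplicate 6-point series, 0.1% DMSO vehicle; Cytochalasin D positive control.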

The nature of experiment [13]: VALA_TUBIPS_Antagonist_CellCount: Viability Assessment in the VALA Sciences human iPS-derived Endothelial Tubule Formation (TUBIPS) Antagonism Assay (AID 2284335).

`CCOP(=S)(OCC)SCCSCC`: the compound was classed as inactive in experiment [1], in experiment [2], in [3], in experiment [4] and in experiment [5].
With `CCOP(=S)(OCC)Oc1ccc([N+](=O)[O-])cc1`, the result in [6] and in [7] was inactive.
Turning to `CON=C(C(=O)OC)c1ccccc1CON=C(C)c1cccc(C(F)(F)F)c1`, the AC50 in [1] was 127 nM (active); in [6] it was 13.3 µM (active). Further, the compound was classed as inactive in experiment [2], in experiment [3], in [4] and in [5].
As to `C=C(C)[C@H]1Cc2c(ccc3c2O[C@@H]2COc4cc(OC)c(OC)cc4[C@@H]2C3=O)O1`, the concentration at half-maximal activity (AC50) was 220 nM (active) and 15.5 nM (active) in experiment [1]; 0.00141 µM (active) in experiment [3]; 267 nM (active) and 1.57 nM (active) in experiment [4]; 0.121 µM (active) in experiment [6]; 30.6 µM (active) in the experiment with SRD5A2 (gene 6716); 0.01 µM (active) in experiment [7]. Also, the result in [2], in experiment [8], in experiment [9] and in experiment [5] was inactive.
As for `COP(=O)(NC(C)=O)SC` (configuration not stated), the outcome in experiment [1], in experiment [2], in [3], in experiment [4] and in experiment [5] was inactive.
As for `CCOP(=O)(NC(C)C)Oc1ccc(SC)c(C)c1` (configuration not stated), the compound was called inactive in experiment [1], in experiment [2], in experiment [3], in experiment [4], in experiment [6] and in experiment [5].
Consider `CCOP(=S)(Oc1cnc(C(C)(C)C)nc1)OC(C)C` (configuration not stated), for which the result in [1], in experiment [2], in experiment [3], in experiment [4] and in [5] was inactive. The concentration at half-maximal activity (AC50) in experiment [6] was 21 µM (active).
As to `CC(C)N(C(=O)SCC(Cl)=C(Cl)Cl)C(C)C`, the result (in experiment [2]; in experiment [3]; in experiment [4]; in [8]; in [9]; in the experiment on SRD5A2 (gene 6716)) was inactive. In addition, the AC50 in experiment [6] is 20.2 µM (active).
In the case of `N#CSCSC#N`, the compound was classed as inactive in experiment [8] and in experiment [9]. Moreover, the concentration at half-maximal activity (AC50) in the experiment on SRD5A2 (gene 6716) was 19.5 µM (active).
In the case of `C[N+]1(C)CCCCC1`, the call in [1], in experiment [2], in experiment [3], in experiment [4] and in [5] was inactive.
Consider `CCOP(=S)(OCC)Oc1cc(C)nc(C(C)C)n1`, for which the outcome in experiment [1], in [2], in experiment [3], in experiment [4] and in experiment [5] was inactive.
As to `COP(=O)(OC)OC(Br)C(Cl)(Cl)Br` (configuration not stated), the figures for the concentration at half-maximal activity (AC50) in [1], in [3] and in [6] were 27000 nM (active), 25.7 µM (active) and 13.5 µM (active), respectively. Also, the outcome (in experiment [2]; in experiment [4]; in experiment [8]; in experiment [9]; in the experiment with SRD5A2 (gene 6716); in [5]) was inactive.
Consider `CCOP(=O)(OCC)Oc1cc(C)nc(C(C)C)n1`, for which the outcome (in experiment [1]; in experiment [2]; in [3]; in [4]; in the experiment on IYD (gene 389434); in [6]) was inactive. Also, the compound was classed as inactive in experiment [5].
Consider `CCCSP(=O)(OCC)SCCC`, for which the result in experiment [1], in experiment [2], in [3], in experiment [4], in experiment [6] and in experiment [5] was inactive.
In the case of `CC1=NNC(=O)N(/N=C/c2cccnc2)C1`, the compound was called inactive in [1], in experiment [2], in [3], in experiment [10], in [4] and in experiment [11]. Further, the call in experiment [12], in experiment [6], in experiment [5] and in experiment [13] was inactive.

For orientation: AC50 means the midpoint of the concentration-response curve, whichever way the signal moves.
